Our source for the binding signal values is article PMC3218832.

Among the targets are RELARELA (p65 homodimer) (Homo sapiens, UniProt Q04206 1-307); p50p50 homodimer (Homo sapiens, UniProt P19838 7-356); RELB subunit;p50 subunit (Homo sapiens;Homo sapiens, UniProt Q01201;P19838 120-401;7-356).
Holding throughout (experiment): protein binding microarray; high values mean tight binding
Conditions in all cases: dsDNA, one strand shown

The next assay has as its target T1, p52p52 homodimer (Homo sapiens, UniProt Q00653 4-332).
T1 sequence: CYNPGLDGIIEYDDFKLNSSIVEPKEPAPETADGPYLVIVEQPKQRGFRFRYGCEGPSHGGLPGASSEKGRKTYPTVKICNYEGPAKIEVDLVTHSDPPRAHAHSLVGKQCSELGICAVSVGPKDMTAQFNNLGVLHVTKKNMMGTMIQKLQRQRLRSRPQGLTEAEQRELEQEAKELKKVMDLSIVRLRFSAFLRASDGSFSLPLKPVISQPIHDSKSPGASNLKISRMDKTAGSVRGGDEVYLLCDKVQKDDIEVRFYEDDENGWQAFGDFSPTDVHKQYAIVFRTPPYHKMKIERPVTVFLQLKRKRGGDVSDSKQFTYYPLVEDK

The target of assay [1] is RELA (p65) subunit of heterodimer;p50 subunit (Homo sapiens;Homo sapiens, UniProt Q04206;P19838 1-307;7-356).
Assay [2] deals with RELA (p65) subunit of heterodimer;p52 subunit (Homo sapiens;Homo sapiens, UniProt Q04206;Q00653 1-307;4-332).
In the next assay the target is T2, RELB subunit;p52 subunit (Homo sapiens;Homo sapiens, UniProt Q01201;Q00653 120-401;4-332).
T2 sequence 1: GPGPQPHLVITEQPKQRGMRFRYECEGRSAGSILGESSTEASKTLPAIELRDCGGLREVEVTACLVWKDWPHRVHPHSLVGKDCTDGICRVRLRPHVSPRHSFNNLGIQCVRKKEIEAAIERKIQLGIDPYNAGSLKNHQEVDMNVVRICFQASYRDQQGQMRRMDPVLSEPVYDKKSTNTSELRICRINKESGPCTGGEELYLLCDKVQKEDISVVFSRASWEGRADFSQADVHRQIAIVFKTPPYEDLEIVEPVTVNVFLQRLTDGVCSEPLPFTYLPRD
T2 sequence 2: T1 sequence

Assay [3] deals with C-Rel subunit;p50 subunit (Homo sapiens;Homo sapiens, UniProt Q04864;P19838 1-285;7-356).
The target of assay [4] is T3, C-Rel subunit;p52 subunit (Homo sapiens;Homo sapiens, UniProt Q04864;Q00653 1-285;4-332).
T3 sequence 1: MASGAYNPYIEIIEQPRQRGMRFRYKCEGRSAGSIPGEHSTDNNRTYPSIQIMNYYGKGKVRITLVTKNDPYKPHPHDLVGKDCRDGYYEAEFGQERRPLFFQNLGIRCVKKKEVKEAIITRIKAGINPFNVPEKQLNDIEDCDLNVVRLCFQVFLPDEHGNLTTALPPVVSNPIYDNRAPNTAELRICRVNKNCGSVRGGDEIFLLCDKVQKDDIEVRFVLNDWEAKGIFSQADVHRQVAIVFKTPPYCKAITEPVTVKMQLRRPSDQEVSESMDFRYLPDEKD
T3 sequence 2: T1 sequence

p50p50 homodimer, sequence (P19838 7-356): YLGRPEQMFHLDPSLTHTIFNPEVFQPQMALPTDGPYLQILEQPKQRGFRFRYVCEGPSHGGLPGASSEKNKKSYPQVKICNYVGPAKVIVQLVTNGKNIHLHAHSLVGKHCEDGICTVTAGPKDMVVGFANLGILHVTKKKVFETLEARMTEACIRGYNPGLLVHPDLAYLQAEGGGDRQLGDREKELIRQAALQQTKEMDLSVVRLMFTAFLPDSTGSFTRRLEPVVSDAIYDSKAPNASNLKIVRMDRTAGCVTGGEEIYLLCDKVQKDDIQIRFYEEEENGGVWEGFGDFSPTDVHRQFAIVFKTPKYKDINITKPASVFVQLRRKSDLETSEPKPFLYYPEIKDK
RELA (p65) subunit of heterodimer;p50 subunit, sequence (Q04206 1-307, chain 1 of 2): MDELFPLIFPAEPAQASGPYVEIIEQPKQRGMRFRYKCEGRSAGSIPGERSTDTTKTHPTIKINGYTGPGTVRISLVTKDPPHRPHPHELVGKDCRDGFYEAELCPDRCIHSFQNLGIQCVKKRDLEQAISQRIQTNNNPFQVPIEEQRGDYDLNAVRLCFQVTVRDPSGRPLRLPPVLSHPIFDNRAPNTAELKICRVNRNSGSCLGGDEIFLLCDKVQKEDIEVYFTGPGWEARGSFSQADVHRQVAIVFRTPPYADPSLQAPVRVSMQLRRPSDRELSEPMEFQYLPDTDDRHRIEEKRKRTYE
RELA (p65) subunit of heterodimer;p50 subunit, sequence (P19838 7-356, chain 2 of 2): as the sequence (P19838 7-356) above
RELARELA (p65 homodimer), sequence (Q04206 1-307): as the sequence (Q04206 1-307, chain 1 of 2) above

With GAATTCACCCC, the binding signal stood at 0.545 z-score with RELARELA (p65 homodimer); 0.437 z-score with p50p50 homodimer; 0.192 z-score with p52p52 homodimer; 0.892 z-score in [1]; 0.806 z-score in [2]; 0.49 z-score in the assay with RELB subunit;p50 subunit. Besides, the binding signal with RELB subunit;p52 subunit was 0.753 z-score; in assay [3] it was 0.643 z-score; in assay [4], 0.698 z-score.
On to GAATATATCCC, for which the binding signal with RELARELA (p65 homodimer) is 0.0475 z-score; with p50p50 homodimer, -0.184 z-score; with p52p52 homodimer, -0.107 z-score; in assay [1] it was -0.275 z-score; in assay [2], -0.268 z-score; with RELB subunit;p50 subunit, -0.131 z-score. Besides, the binding signal with RELB subunit;p52 subunit was -0.295 z-score; in assay [3] it was -0.368 z-score; in [4], -0.351 z-score.
As for AGGTTCGCCCT, the binding signal with RELARELA (p65 homodimer) is -0.645 z-score; with p50p50 homodimer, -1.28 z-score; with p52p52 homodimer, -0.726 z-score; in assay [1], -0.876 z-score; in [2], -0.838 z-score; with RELB subunit;p50 subunit it was -0.727 z-score. Moreover, the binding signal with RELB subunit;p52 subunit was -0.728 z-score; in assay [3], -1.03 z-score; in assay [4], -0.838 z-score.
In the case of CGAATACCCCT, the binding signal in the assay with RELARELA (p65 homodimer) came to 0.147 z-score; with p50p50 homodimer, 1.13 z-score; with p52p52 homodimer, 0.86 z-score; in assay [1], 1.17 z-score; in [2] it was 1.12 z-score; with RELB subunit;p50 subunit it was 1.03 z-score. Also, the binding signal with RELB subunit;p52 subunit came out at 1.63 z-score; in assay [3], 0.876 z-score; in [4], 0.881 z-score.
Consider CAGTGCATCCT, for which the binding signal was -0.475 z-score with RELARELA (p65 homodimer); -2.12 z-score with p50p50 homodimer; -0.705 z-score in the assay with p52p52 homodimer; -0.986 z-score in assay [1]; -0.986 z-score in assay [2]; -1.19 z-score with RELB subunit;p50 subunit. Further, the binding signal is -1.04 z-score with RELB subunit;p52 subunit, -1.59 z-score in [3] and -0.988 z-score in assay [4].
On to AGAAACGTCCT, for which the binding signal in the assay with RELARELA (p65 homodimer) is -0.192 z-score; with p50p50 homodimer, -1.17 z-score; in the assay with p52p52 homodimer, -0.534 z-score; in assay [1], -0.997 z-score; in assay [2], -0.794 z-score; in the assay with RELB subunit;p50 subunit, -0.947 z-score. The binding signal was -0.798 z-score with RELB subunit;p52 subunit, -1.13 z-score in [3] and -0.812 z-score in [4].
Take AAGATGCCCCC: the binding signal worked out at 0.101 z-score with RELARELA (p65 homodimer); 1.09 z-score with p50p50 homodimer; 0.461 z-score in the assay with p52p52 homodimer; 0.893 z-score in [1]; 0.788 z-score in assay [2]; 0.97 z-score in the assay with RELB subunit;p50 subunit. Moreover, the binding signal came to 1.17 z-score with RELB subunit;p52 subunit, 1.03 z-score in [3] and 0.633 z-score in assay [4].
Regarding GAAAAAACCCC, the binding signal amounted to 2.27 z-score with RELARELA (p65 homodimer); 1.19 z-score in the assay with p50p50 homodimer; 2.74 z-score in the assay with p52p52 homodimer; 1.93 z-score in [1]; 2.2 z-score in assay [2]; 2.14 z-score in the assay with RELB subunit;p50 subunit. For the same sequence, the binding signal worked out at 2.12 z-score in the assay with RELB subunit;p52 subunit, 1.45 z-score in [3] and 2.18 z-score in assay [4].
With GGGTAACCCCT, the binding signal with RELARELA (p65 homodimer) is 1.23 z-score; with p50p50 homodimer, 0.71 z-score; with p52p52 homodimer, 1.97 z-score; in assay [1], 1.42 z-score; in assay [2], 1.8 z-score; with RELB subunit;p50 subunit, 0.672 z-score. For the same sequence, the binding signal with RELB subunit;p52 subunit was 1.45 z-score; in assay [3] it was 0.858 z-score; in assay [4], 1.95 z-score.
In the case of CGGTGGATCCC, the binding signal in the assay with RELARELA (p65 homodimer) came out at 0.0568 z-score; with p50p50 homodimer, 0.42 z-score; in the assay with p52p52 homodimer, 2.32 z-score; in assay [1] it was 0.748 z-score; in assay [2] it was 1.33 z-score; with RELB subunit;p50 subunit it was 0.911 z-score. Moreover, the binding signal with RELB subunit;p52 subunit amounted to 1.38 z-score; in assay [3], 0.293 z-score; in [4], 1.43 z-score.
Consider CAGTAATTCCC, for which the binding signal with RELARELA (p65 homodimer) is 2.18 z-score; in the assay with p50p50 homodimer, 0.948 z-score; with p52p52 homodimer, 0.804 z-score; in assay [1] it was 1.12 z-score; in [2], 0.865 z-score; with RELB subunit;p50 subunit it was 0.722 z-score. In addition, the figures for the binding signal (with RELB subunit;p52 subunit; in assay [3]; in [4]) were 0.71 z-score, 1.31 z-score and 1.05 z-score, respectively.
For GAAATCCTCCT, the binding signal is -0.0844 z-score in the assay with RELARELA (p65 homodimer); -0.961 z-score with p50p50 homodimer; -0.613 z-score in the assay with p52p52 homodimer; -0.658 z-score in assay [1]; -0.961 z-score in assay [2]; -0.979 z-score with RELB subunit;p50 subunit. Besides, the binding signal with RELB subunit;p52 subunit was -0.866 z-score; in [3] it was -0.982 z-score; in [4], -0.715 z-score.
With GGATGCATCCC, the binding signal with RELARELA (p65 homodimer) is -0.168 z-score; in the assay with p50p50 homodimer, -0.953 z-score; with p52p52 homodimer, -0.436 z-score; in assay [1], -0.723 z-score; in assay [2], -0.685 z-score; with RELB subunit;p50 subunit it was -0.7 z-score. In addition, the results for the binding signal (in the assay with RELB subunit;p52 subunit; in assay [3]; in [4]) were -0.821 z-score, -1.05 z-score and -0.672 z-score, respectively.
On to AGGAGGATCCT, for which the binding signal in the assay with RELARELA (p65 homodimer) is -0.49 z-score; with p50p50 homodimer, -1.69 z-score; in the assay with p52p52 homodimer, -0.694 z-score; in [1] it was -0.999 z-score; in assay [2], -1.04 z-score; with RELB subunit;p50 subunit, -0.926 z-score. Also, the binding signal with RELB subunit;p52 subunit is -0.821 z-score; in assay [3], -1.4 z-score; in assay [4] it was -0.915 z-score.
With GAGTACACCCT, the binding signal was -0.136 z-score in the assay with RELARELA (p65 homodimer); -0.892 z-score with p50p50 homodimer; -0.573 z-score with p52p52 homodimer; -0.83 z-score in assay [1]; -0.569 z-score in assay [2]; -0.614 z-score in the assay with RELB subunit;p50 subunit. In addition, the figures for the binding signal (with RELB subunit;p52 subunit; in [3]; in assay [4]) were -0.527 z-score, -0.745 z-score and -0.376 z-score, respectively.
